Assay results as given in the supplement of paper PMC10127200.
Counter-ions that a name gives are not always drawn.

How the values were obtained:
Test in all cases: Euclidean distance of Cell Painting phenotypic profile (signed KS, 77 features) to DMSO centroid (dimensionless distance); 5 or 10 uM (library dependent); higher = stronger phenotypic change vs DMSO (phenoactivity)
Conditions in all cases: 48 h
786-O = system: 786-O
Procedure, shortened: (§1)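 At 10 or 5 uM, as set by the library, and 0.1% DMSO final, compounds were applied for 48 h to five cancer lines and one healthy fibroblast line. Stained cells were imaged confocally at 20X in 9 fields per well, and Harmony extracted 77 features scored as signed Kolmogorov-Smirnov statistics against vehicle wells on the same plate. Profiles underwent plate-position correction, correlation weighting and replicate averaging at the top dose. Phenoactivity is the Euclidean distance from each such profile to the median vehicle profile.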

A549 = system: A549
Procedure, shortened: as §1

DU145 = system: DU145
Procedure, shortened: as §1

FB = system: FB
Procedure, shortened: as §1

HEPG2 = system: HEPG2
Procedure, shortened: as §1

OVCAR4 = system: OVCAR4
Procedure, shortened: as §1

Structure (SMILES)	Euclidean distance (786-O)	Euclidean distance (A549)	Euclidean distance (DU145)	Euclidean distance (FB)	Euclidean distance (HEPG2)	Euclidean distance (OVCAR4)
O=c1[nH]c(=O)n([C@H]2C[C@H](O)[C@@H](CO)O2)cc1I [Idoxuridine]	2.71	1.26	2.3	1.41	1.5	1.42
Nc1nc2ccc(OC(F)(F)F)cc2s1 [Riluzole]	1.03	0.891	2.58	1.3	0.688	0.739
CCCCc1nc2cc(/C=C/C(=O)NO)ccc2n1CCN(CC)CC [Pracinostat (SB939)]	2.82	4.04	3.89	4.08	3.78	3.46
C1=N/C2=N/c3ccc(OCCN4CCCC4)c(c3)COC/C=C/COCc3cccc(c3)C(=C1)N2 [Pacritinib (SB1518)]	3.54	3.52	2.51	3.49	3.79	3.42
CN(CCOc1ccc(CC2SC(=O)NC2=O)cc1)c1ccccn1 (stereo not drawn) [Rosiglitazone maleate]	0.964	0.896	1.89	1.31	0.95	1.34
O=C1CCCC(=O)C1C(=O)c1ccc(C(F)(F)F)cc1[N+](=O)[O-] [Nitisinone]	1.12	0.58	1.2	1	0.455	1.09
COc1ccc(S(=O)(=O)Nc2cccnc2Nc2ccc(O)cc2)cc1	2.73	2.61	3.18	2.99	3.33	3.12
CC(=O)O[C@]1(C(C)=O)CC[C@H]2[C@@H]3C=C(Cl)C4=CC(=O)[C@@H]5C[C@@H]5[C@]4(C)[C@H]3CC[C@@]21C [Cyproterone Acetate]	1.3	0.841	0.95	0.862	1.95	0.974
Cc1[nH]c(/C=C2\C(=O)Nc3ccc(S(=O)(=O)Cc4c(Cl)cccc4Cl)cc32)c(C)c1C(=O)N1CCC[C@@H]1CN1CCCC1	3.99	4.22	1.16	2	1.59	4.7
COc1cc2nc(N3CCN(C(=O)C4CCCO4)CC3)nc(N)c2cc1OC (stereo not drawn) [Terazosin HCl Dihydrate]	1.02	0.591	1.34	1.07	1.69	1.43
FC(F)(F)c1ccc(/C=C/c2nc(COc3ccc(CCCCn4ccnn4)cc3)co2)cc1 [Mubritinib (TAK 165)]	0.614	1.76	1.4	1.61	1.89	1.42
O=C(Nc1nc2cccc(-c3ccc(CN4CCS(=O)(=O)CC4)cc3)n2n1)C1CC1 [Filgotinib (GLPG0634)]	0.844	0.922	1.29	1.45	2.21	1.22
CC(=O)Nc1nc(C)c(-c2ccc(Cl)c(S(=O)(=O)NCCO)c2)s1	0.94	1.48	1.62	2.98	0.945	1.12
NC1=N[C@@]2(c3cc(NC(=O)c4ccc(F)cn4)ccc3F)COC[C@H]2CS1	1.08	1.29	1.47	1.04	0.861	1.05
CCc1cncnc1N1CCN(Cc2nc3ccc(C(F)(F)F)cc3[nH]2)CC1	1.03	0.742	0.956	1.1	0.883	1.13
Cc1[nH]c2ccccc2c1CCNCc1ccc(/C=C/C(=O)NO)cc1 [Panobinostat]	3.44	4.4	4.84	3.48	4.4	3.58
CN(C)CCC=C1c2ccccc2CCc2ccccc21 [Amitriptyline HCl]	1.34	1.54	1.54	1.52	1.48	1.99
C=CC(=O)N1CC[C@H](n2nc(C#Cc3cc(OC)cc(OC)c3)c3c(N)ncnc32)C1	2.21	1.47	2.08	4.1	3.97	1.58
COC(=O)C1=C(C)NC(C)=C(C(=O)OCCN(C)Cc2ccccc2)C1c1cccc([N+](=O)[O-])c1 (stereo not drawn) [Nicardipine HCl]	1.27	1.28	0.897	0.903	1.24	1.31
C/C=C\c1ccc(O)c(OC)c1 [Isoeugenol]	0.776	0.444	1.07	0.672	0.417	0.903
Cc1ccc(C(=O)C(C)CN2CCCCC2)cc1 (stereo not drawn) [Tolperisone HCl]	0.966	0.611	1.08	0.909	0.439	0.725
Nc1nccc(Oc2ccc(NC(=O)c3c[nH]cc(-c4ccc(F)cc4)c3=O)cc2F)c1Cl	1.57	1.17	1.56	1.94	1.17	1.62
Cc1cccc(Oc2cnc(=O)[nH]c2)c1	1.47	1.3	1.39	1.47	0.543	0.931
O=C(O)c1ccccc1Nc1cccc(C(F)(F)F)c1 [Flufenamic acid]	1.11	1.08	0.674	1.09	0.711	1.36

Structure (SMILES)	Euclidean distance (786-O)	Euclidean distance (A549)	Euclidean distance (DU145)	Euclidean distance (FB)	Euclidean distance (HEPG2)	Euclidean distance (OVCAR4)
CCCCNc1ccc(C(=O)OCCN(C)C)cc1 [Tetracaine HCl]	0.993	0.918	0.964	1.06	0.941	1.79
O=C(c1ccccc1)c1ccc2n1CCC2C(=O)O (stereo not drawn) [Ketorolac]	1.49	1.29	0.701	0.977	0.545	1.06
Oc1cc(O)c(Cl)cn1 [Gimeracil]	0.868	1.07	1.6	1.25	2.06	1.53
C[C@H](CCC(=O)O)[C@H]1CC[C@H]2[C@@H]3C[C@H](O)[C@@H]4C[C@H](O)CC[C@]4(C)[C@H]3CC[C@]12C [Hyodeoxycholic acid (HDCA)]	1.08	0.973	0.585	0.898	0.401	1.37
Cc1cc(Nc2ncc(Cl)c(Nc3ccccc3S(=O)(=O)C(C)C)n2)c(OC(C)C)cc1C1CCNCC1 [Ceritinib (LDK378)]	6.15	4.94	7.35	6.34	4.96	5.69
OC[C@@H](O)CN1CCN(c2ccccc2)CC1 [Levodropropizine]	1.23	1.05	0.896	1.17	0.732	1.12
CN(C)c1cc(CNCC(C)(C)C)c(O)c2c1C[C@H]1C[C@H]3[C@H](N(C)C)C(O)=C(C(N)=O)C(=O)[C@@]3(O)C(O)=C1C2=O [Omadacycline tosylate]	1.25	0.879	1.21	1.14	0.757	1.46
Cc1ccc(NC(=O)c2cccc(N(C)C)c2)cc1NC(=O)c1ccc(O)cc1	2.67	2.66	2.38	2.03	1.55	2.26
CN(C)CC[C@H](CSc1ccccc1)Nc1ccc(S(=O)(=O)NC(=O)c2ccc(N3CCN(Cc4ccccc4-c4ccc(Cl)cc4)CC3)cc2)cc1[N+](=O)[O-]	0.812	2.83	1.36	0.853	0.522	1.01
CC(=O)Nc1ccccc1 [Acetanilide]	0.827	0.504	0.799	0.893	0.768	1.34
N#Cc1ccc2[nH]c(O)c(-c3ccc(CN4CCOCC4)cn3)c2c1	3.45	2.98	2.02	1.79	1.72	3.02
C[N+](C)(C)NCCC(=O)[O-] [Mildronate]	1.41	1.05	1.05	1.1	0.54	0.82
CCC1(C)CC(=O)NC1=O (stereo not drawn) [Ethosuximide]	0.782	1.2	1.11	0.965	0.843	1.04
O=C(Nc1ccc(Cl)cc1)Nc1ccc(Cl)c(Cl)c1 [Triclocarban]	2.18	3.14	1.62	1.74	3.53	2.98
CN1C(=O)C(C)(C)Oc2c(-c3cn(C)c(=O)c4[nH]ccc34)cc(S(C)(=O)=O)cc21	4.28	2.7	2.87	3.94	2.29	2.42
COCC(=O)NC/C=C/c1ccc2ncnc(Nc3ccc(Oc4ccc(C)nc4)c(C)c3)c2c1	0.785	1.34	1.13	0.952	0.896	0.777
O=C(Nc1ccc(Oc2ccc(Cl)cc2)c(Cl)c1)c1cc(I)cc(I)c1O [Rafoxanide]	1.36	1.72	1.23	1.19	1.44	1.54
CNS(=O)(=O)C[C@H]1CC[C@H](N(C)c2[nH]cnc3nccc2-3)CC1	1.06	0.94	1.61	1.3	0.907	0.949
COc1cccc2cc(-c3nc([C@H]4CC[C@H](C(=O)O)CC4)n4ncnc(N)c34)[nH]c12	2.33	2.18	1.44	3.76	2.92	3.56
Cn1nc(C(C)(C)C)cc1C(=O)N[C@@H](Cc1cccc(Cl)c1)C(=O)NCC#N [Cathepsin Inhibitor 1]	1.97	2.28	2.22	1.9	1.43	1.92
COc1cc2ncnc(Nc3cccc(Cl)c3)c2cc1OC [AG-1478 (Tyrphostin AG-1478)]	1.39	1.29	1.45	1.21	0.941	0.649
COc1ccc([C@]2(C#N)CC[C@@H](C(=O)O)CC2)cc1OC1CCCC1 [Cilomilast]	1.31	0.842	1.35	1.14	1.3	1.53
COc1cc([C@@H]2c3cc4c(cc3[C@@H](O[C@@H]3O[C@@H]5CO[C@@H](c6cccs6)O[C@H]5[C@H](O)[C@H]3O)[C@H]3COC(=O)[C@H]23)OCO4)cc(OC)c1O [Teniposide]	2.74	3.77	4.38	3.23	3.39	3.66
O=c1sn(-c2cccc3ccccc23)c(=O)n1Cc1ccccc1 [Tideglusib]	0.967	0.321	0.768	0.656	0.456	1.14
